{"source": "the supplement of paper PMC6555819", "data": [{"test_system": "VDR:RXRa (NR concentration 270 nM, RXRa partner concentration 90 nM)", "experiment": "PBM binding z-score (relative to random genomic background probes); higher = stronger binding; sequences stand for … in GC…GCGATTGACAGCGTAGAATGAAGG", "description": "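Protein-binding microarray (Agilent 4x180K custom design, double-stranded 60-nt probes: 5' GC cap, 34-nt variable region, 24-nt constant primer region; full probe sequence given). Purified or IVT nuclear receptor:RXRα heterodimers (3:1 NR:RXRα, mostly 270:90 nM) or homodimers were incubated for 1 h in PBS with 2% milk and no ligand, then detected with Alexa488 antibodies. Fluorescence from o1-orientation probes (~5 replicates averaged) was converted to z-scores against 500 random hg19 background probes. Variable regions are seed direct-repeat (DR0–DR5) sites, all their single-nucleotide variants and half-site ablations.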", "values": [{"sequence": "CCTTACGGGTCACTGACAGCTTATAGCATTTGGA", "PBM binding z-score": 3.11}, {"sequence": "TCGAGTAGGTTACGGGGGCATGCAGGGATGAAGA", "PBM binding z-score": 3.43}, {"sequence": "CGTCCAAGGTCAGTGAGGTCAGTGAATGCCGAGT", "PBM binding z-score": 7.42}, {"sequence": "CCTAGCAGGCGAGGGTCACTCAAGCATTTCGCTT", "PBM binding z-score": 1.59}, {"sequence": "CTATGGAGGTTAAGGGGGTCATTCAGTTTGAAAG", "PBM binding z-score": 8.03}, {"sequence": "ATCGGAAGGTCGAGGTGAGTATAGAGAAAGGGAA", "PBM binding z-score": 1.31}, {"sequence": "AGTCAAAGTTCACGAGGTAACGTAAGATTCAGCT", "PBM binding z-score": 4.94}, {"sequence": "ATCTCTAGGTAAATGTTCAGTGAATCCCGAGGAT", "PBM binding z-score": -0.0606}, {"sequence": "CTCGAAAGGTCGTGCTCAGGTGAGTACACCAAAC", "PBM binding z-score": 3.6}, {"sequence": "CCGAGTAGGTTACGAGGGGGCATTCAATGCGAAT", "PBM binding z-score": 4.88}, {"sequence": "ACTCGGGGGACAAAGGTCAGAGCTACGCCAGTGA", "PBM binding z-score": 4.66}, {"sequence": "CAAACTAGGTCACGAAAGGTCAACGTCGAATGAC", "PBM binding z-score": 6.9}, {"sequence": "CCTAGTTGGTCAGGAGGTCACATACCGGATATGA", "PBM binding z-score": 3.57}, {"sequence": "ATATGAAGGTTAGGGTCATTCAGAAAGTAGGGAA", "PBM binding z-score": 4.6}, {"sequence": "TAGCCTAGGTCATTCAGGCGCCAGTATAGAAAGC", "PBM binding z-score": 2.53}, {"sequence": "CCAGAAAGGTGAAAGGTAACTCAGTCTGGTACGC", "PBM binding z-score": 1.81}, {"sequence": "CCTACTGGGCCACGAAAGGTAATTGATTCAGTGA", "PBM binding z-score": -0.34}, {"sequence": "ATCGAAAGGTCGACGAGGTGAGAATACACCGTTT", "PBM binding z-score": 5.52}, {"sequence": "TCTCGGAGGACACGAAAGGTCTGAGCTCGACATC", "PBM binding z-score": 0.182}, {"sequence": "CAATCTAGGTCAAAGGTCAAAGTCGAGCCAACCA", "PBM binding z-score": 6.74}, {"sequence": "TCGAGTAGGTTACGGGGGCCTTCAGGGATGAAGA", "PBM binding z-score": 2.11}, {"sequence": "TGAATGACGTTAAAGATCAGGGAACGTGGCGTCG", "PBM binding z-score": -0.237}, {"sequence": "TGTCAAAGTTCTAAGGTAACGTAAGTATCCACAC", "PBM binding z-score": 0.479}, {"sequence": "TAGCCTAGGTCATGCGGGCCAGTATAGTGTCGGC", "PBM binding z-score": 2.89}, {"sequence": "CGTCAAAGTTAAAGGTAACGTAACAGAAAGCAGC", "PBM binding z-score": 0.291}, {"sequence": "AGTGAAAGTTCAGGACGAGGTAACGTAAAGCACG", "PBM binding z-score": 2.81}, {"sequence": "CCGAGTAGGTTACGAGGGGGCATTCATTGCGAAT", "PBM binding z-score": 4.7}, {"sequence": "GCTAGTAGGTCAGTAAAAGGTCACACACCGGTCG", "PBM binding z-score": 4.99}, {"sequence": "TAGCCTAGGTCATTCAGGGGCCAGAATAGAAAGC", "PBM binding z-score": 3.17}, {"sequence": "TAGCCTAGGTCATAGGGCCAGTATAGTACGCATC", "PBM binding z-score": 1.96}, {"sequence": "ACAGACAGGTGAGTGAAGGTCACTCAGCTGGACG", "PBM binding z-score": 2.73}, {"sequence": "TGGCCTAGGTCATGCGGGCCAGTATAGTGTCGGC", "PBM binding z-score": 2.64}, {"sequence": "TCGAGTAGGTTACGGGGGCATTCAGGGATGAAGA", "PBM binding z-score": 4}, {"sequence": "CGAACTAGTTCAAGGACAGTGAATCTCCGCACGC", "PBM binding z-score": 0.348}, {"sequence": "ATATGTAGTTTAGGGTCATTCAGAAAGTAGGGAA", "PBM binding z-score": 4.64}, {"sequence": "CGAACTAGGTCACCTGGACAGTGAAGAGGTTGGA", "PBM binding z-score": 2.34}, {"sequence": "ATATGTAGGTTAGGGTCATTCACAAAGTAGGGAA", "PBM binding z-score": 4.61}, {"sequence": "CCTAGTTGGTCAGGAGGTCCCACACCGGATATGA", "PBM binding z-score": 0.0687}, {"sequence": "CCTAGTTGGTCAAGGTCCCACACGCTATAGGTAC", "PBM binding z-score": 0.398}, {"sequence": "TTACAAAGGTGAAAGGTCGTTGATGCACGCCTTG", "PBM binding z-score": 4.35}]}]}
